Data: PubChem BioAssay (NCI)
This is part of a sample that, as a whole, favours compounds with a hit. Of some 79,000 tested, about 15% had one in any assay. Activity calls are given as the source filed them. Rule as the data show it: active = growth inhibition above about 70%; inactive = the rest.

Legend:
[1] = NCI Yeast Anticancer Drug Screen. Data for the rad52 strain (AID 147);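 also: 0% = growth of vehicle-treated control cultures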; details: S. cerevisiae rad52 mutant growth inhibition, active compounds read high
Outline: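 Read-out: growth inhibition versus vehicle-treated controls. Cells were a DNA repair-deficient yeast strain treated with compounds.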

[2] = NCI Yeast Anticancer Drug Screen. Data for the wt1 strain (AID 149);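 also: 0% = growth of vehicle-treated wt1 cultures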; details: S. cerevisiae wt1 strain (SPY 50644) growth inhibition, active compounds read high
Outline: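 Yeast wt1 strain exposed to compounds; growth inhibition measured relative to vehicle-treated controls.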

[3] = NCI Yeast Anticancer Drug Screen. Data for the rad50EPP+ strain (AID 151);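 also: 0% = growth of vehicle-treated control cultures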; details: S. cerevisiae rad50 mutant strain, active compounds read high
Outline: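 Growth inhibition read against vehicle controls in rad50EPP+ yeast, a strain altered in DNA damage repair, after compound exposure.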

[4] = NCI Yeast Anticancer Drug Screen. Data for the rad50 strain (AID 155);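 also: 0% = growth of vehicle-only cultures of the same strain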; details: S. cerevisiae rad50 strain growth inhibition, active compounds read high
Outline: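 Yeast carrying a defined DNA repair defect were exposed to test compounds, and growth was compared with vehicle-treated controls to give percent inhibition.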

[5] = NCI Yeast Anticancer Drug Screen. Data for the mec2-1 strain (AID 157); details: S. cerevisiae mec2-1 strain, active compounds read high
Outline: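 Yeast mec2-1 mutant treated with compound. Readout: growth inhibition vs vehicle controls.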

[6] = NCI Yeast Anticancer Drug Screen. Data for the rad14 strain (AID 159);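 also: 0% = growth of vehicle-treated control cultures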; details: S. cerevisiae rad14 strain growth inhibition, active compounds read high
Outline: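 Yeast cells carrying a defined DNA-repair defect were exposed to compounds, and growth inhibition was calculated relative to vehicle-treated control cultures.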

[7] = NCI Yeast Anticancer Drug Screen. Data for the sgs1 mgt1 strain (AID 161);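 also: 0% = growth of cultures given vehicle only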; details: S. cerevisiae sgs1 mgt1 strain, active compounds read high
Outline: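 Read-out: growth inhibition vs vehicle controls. Cells: mutant yeast strain deficient in DNA damage repair.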

[8] = NCI Yeast Anticancer Drug Screen. Data for the CLN2oe strain (AID 163);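 also: 0% = growth of vehicle-only control cultures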; details: S. cerevisiae CLN2oe strain, active compounds read high
Outline: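 Read-out: yeast growth inhibition, expressed relative to vehicle-only controls. The strain bears an engineered cell-cycle alteration.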

[9] = NCI Yeast Anticancer Drug Screen. Data for the cln2 rad14 strain (AID 165);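 also: 0% = growth equal to vehicle treated cultures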; details: S. cerevisiae cln2 rad14 strain, active compounds read high
Outline: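 cln2 rad14 yeast strain; compound exposure; growth inhibition read vs vehicle controls.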

[10] = NCI Yeast Anticancer Drug Screen. Data for the bub3 strain (AID 167); details: S. cerevisiae bub3 mutant strain, active compounds read high
Outline: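 Compounds were applied to a genetically altered yeast strain carrying a cell-cycle control defect. Growth inhibition was scored against vehicle-treated controls.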

[11] = NCI Yeast Anticancer Drug Screen. Data for the wt2 strain (AID 169);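 also: 0% = growth of vehicle-treated yeast cultures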; details: S. cerevisiae wt2 strain growth inhibition, active compounds read high
Outline: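 Read-out: growth inhibition versus vehicle-treated control cultures after compound exposure of the yeast strain.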

[12] = NCI Yeast Anticancer Drug Screen. Data for the mlh1 strain (AID 171);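 also: 0% = growth of vehicle-treated control cultures of the same strain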; details: S. cerevisiae mlh1 strain growth inhibition, active compounds read high
Outline: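 Read-out: growth inhibition versus vehicle controls. Strain: engineered yeast with a defined DNA repair or cell cycle defect, compound-treated.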

[13] = NCI Yeast Anticancer Drug Screen. Data for the sgs1 strain (AID 173);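 also: 0% = growth of vehicle-only control cultures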; details: S. cerevisiae sgs1 mutant, active compounds read high
Outline: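 Read-out: yeast growth inhibition relative to vehicle controls, following compound exposure of a strain with a defined DNA repair/cell cycle alteration.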

[14] = NCI Yeast Anticancer Drug Screen. Data for the mlh1 rad18 strain (AID 175); details: S. cerevisiae mlh1 rad18 strain growth inhibition, active compounds read high
Outline: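 Yeast w/ defined DNA-repair lesions; compound exposure; growth vs vehicle controls → % inhibition.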

[15] = at 5.0 µM (retest, dose inferred, filed as 0.5)
[16] = at 50.0 µM (retest, dose inferred, filed as 5.0)

Measured: growth inhibition

O=C1C=CC(=O)N1c1ccc(Br)cc1Cl
active: [1]; at 1.2 µM 91% | [1]; at 3.7 µM 101% | [1]; at 11.0 µM 99% | [1]; at 33.0 µM 99% | [1]; at 100.0 µM 99% | [2]; at 1.2 µM 95% | [2]; at 3.7 µM 101% | [2]; at 11.0 µM 99% | [2]; at 33.0 µM 99% | [2]; at 100.0 µM 98% | [3]; at 1.2 µM 90% | [3]; at 3.7 µM 102% | [3]; at 11.0 µM 100% | [3]; at 33.0 µM 99% | [3]; at 100.0 µM 99% | [4]; at 1.2 µM 99% | [4]; at 3.7 µM 101% | [4]; at 11.0 µM 100% | [4]; at 33.0 µM 100% | [4]; at 50.0 µM 92.2% | [4]; at 100.0 µM 99% | [5]; at 1.2 µM 97% | [5]; at 3.7 µM 101% | [5]; at 11.0 µM 100% | [5]; at 33.0 µM 99% | [5]; at 50.0 µM 93.7% | [5]; at 100.0 µM 99% | [6]; at 1.2 µM 99% | [6]; at 3.7 µM 102% | [6]; at 11.0 µM 100% | [6]; at 33.0 µM 100% | [6]; at 100.0 µM 100% | [7]; [15] 101% | [7]; [16] 98% | [8]; at 3.7 µM 101% | [8]; at 11.0 µM 99% | [8]; at 33.0 µM 99% | [8]; at 100.0 µM 99% | [9]; [15] 73% | [9]; [16] 100% | [10]; at 1.2 µM 98% | [10]; at 3.7 µM 101% | [10]; [15] 101% | [10]; at 11.0 µM 99% | [10]; at 33.0 µM 100% | [10]; [16] 98% | [10]; at 100.0 µM 99% | [11]; at 1.2 µM 76% | [11]; at 3.7 µM 101% | [11]; at 11.0 µM 99% | [11]; at 33.0 µM 99% | [11]; at 100.0 µM 99% | [12]; at 1.2 µM 96% | [12]; at 3.7 µM 101% | [12]; at 11.0 µM 100% | [12]; at 33.0 µM 97% | [12]; at 100.0 µM 99% | [13]; at 1.2 µM 92% | [13]; at 3.7 µM 102% | [13]; at 11.0 µM 99% | [13]; at 33.0 µM 99% | [13]; at 100.0 µM 99% | [14]; at 50.0 µM 92.7%
inactive: [4]; [15] 15% | [4]; [16] 51% | [5]; [15] 44% | [5]; [16] 42% | [8]; at 1.2 µM 63% | [14]; [15] 22% | [14]; [16] 42%
